Growth inhibition data for 40 molecules are collected here from PubChem BioAssay (NCI).

SMILES strings stand for the structures. The panel holds about 79,000 compounds, 15% with a hit somewhere; the sample as a whole holds those more often. Unmarked numbers belong to inactive results. Activity calls are given as the source filed them. No stated cut-off is given here; in the data, active means growth inhibition above about 70%; inactive means the rest.

A short description of test [1]: NCI Yeast Anticancer Drug Screen. Data for the rad50 strain (AID 155).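 Further: 0% = growth of vehicle-only cultures of the same strain.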 The conditions noted are these: S. cerevisiae rad50 strain growth inhibition; at 50.0 µM; active compounds read high. In short, it runs like this:
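Readout: growth inhibition relative to vehicle-treated cultures. Compound exposure was carried out in a genetically defined yeast strain deficient in DNA damage repair.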

Test [2] in a line: NCI Yeast Anticancer Drug Screen. Data for the mec2-1 strain (AID 157). The conditions noted are these: S. cerevisiae mec2-1 strain, at 50.0 µM, active compounds read high. Summed up: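 mec2-1 yeast strain, carrying an alteration in DNA damage repair or cell cycle control, was exposed to compounds; growth inhibition was measured relative to vehicle-treated controls.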
A short description of test [3]: NCI Yeast Anticancer Drug Screen. Data for the sgs1 mgt1 strain (AID 161).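 Further: 0% = growth of cultures given vehicle only.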 The conditions noted are these: S. cerevisiae sgs1 mgt1 strain, at 50.0 µM, active compounds read high. Summed up:
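Compounds are added to genetically altered yeast, and growth is compared with cultures given vehicle alone to give percent inhibition.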

The nature of test [4]: NCI Yeast Anticancer Drug Screen. Data for the cln2 rad14 strain (AID 165).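 Further: 0% = growth equal to vehicle treated cultures.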 To be noted: S. cerevisiae cln2 rad14 strain, at 50.0 µM, active compounds read high. Summed up: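 Yeast carrying cln2 and rad14 alterations (cell cycle control and DNA damage repair) were exposed to compounds. Growth inhibition was measured against vehicle-treated controls.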
A short description of test [5]: NCI Yeast Anticancer Drug Screen. Data for the bub3 strain (AID 167). The conditions noted are these: S. cerevisiae bub3 mutant strain, at 50.0 µM, active compounds read high. Summed up:
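Readout: yeast growth inhibition, expressed relative to vehicle-only wells. The test organism is a mutant strain from a panel with lesions in DNA repair or checkpoint genes.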

The nature of test [6]: NCI Yeast Anticancer Drug Screen. Data for the mlh1 rad18 strain (AID 175). To be noted: S. cerevisiae mlh1 rad18 strain growth inhibition; at 50.0 µM; active compounds read high. In short, it runs like this:
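Growth inhibition of the yeast strain was measured after compound exposure and expressed relative to vehicle-treated controls. The strain carries defined defects in DNA damage repair.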

Take `COc1ccc(CCC(O)c2ccccc2)cc1` (stereo not given): the growth inhibition is 25.7% in test [1]; 20.4% in test [2]; 3.65% in test [3]; 16.1% in test [4]; 19.3% in test [5]; 16.1% in test [6].

For `CCCSC(=O)Nc1ccc(Cc2ccc(NC(=O)SCCC)cc2)cc1`, the growth inhibition in test [1] is 2.05%; in test [2], -17.3%; in test [3], 16.6%; in test [4], 21.8%; in test [5], 16.4%; in test [6], 14.5%.

As for `CN=C1NC(C)(C)C2CCC(C)(CC2)S1`, the growth inhibition in test [1] was 8.35%; in test [2], 14.9%; in test [3], -4.3%; in test [4], -71.3%; in test [5], 2.85%; in test [6], 14.7%.

For `CN1C(=O)c2cnc3ccccc3c2C1(O)c1ccccc1` (stereo not given), the growth inhibition in test [1] is -1.75%; in test [2], 1.35%; in test [3] it was 2.4%; in test [4], 5.25%; in test [5], 0%; in test [6], 3.9%.

On to `CC(=O)OCSc1ncnc2c1ncn2CN1CCOCC1`, for which the growth inhibition was 7.15% in test [1]; 2.25% in test [2]; -19.9% in test [3]; 1.8% in test [4]; -4.85% in test [5]; 7.85% in test [6].

Consider `FC(F)(F)c1ccc2c(c1)N(CCCN1CCN(CCN3CCCCC3)CC1)c1ccccc1S2`, for which the growth inhibition is 88.9% (active) in test [1]; 46% in test [2]; 89% (active) in test [3]; 27.2% in test [4]; 87.4% (active) in test [5]; 91.8% (active) in test [6].

On to `CCCCS(=O)(=O)CCCC`, for which the growth inhibition in test [1] is 18.5%; in test [2] it was 0.9%; in test [3] it was -10.2%; in test [4], 0.6%; in test [5], -1.3%; in test [6], 22.9%.

For `COC(=O)c1ccccc1OC(=S)N(C)C`, the growth inhibition was -8.75% in test [1]; -11.4% in test [2]; -8.45% in test [3]; -29.1% in test [4]; 0.75% in test [5]; -17.4% in test [6].

For the molecule `Cc1csc2[nH]c(=O)[nH]c(=O)c12`, the growth inhibition in test [1] was 5.5%; in test [2] it was 6.05%; in test [3] it was -1.4%; in test [4], -28.1%; in test [5], -15.2%; in test [6], 4.5%.

In the case of `NC(=O)N/N=C(\CC1OC(=O)c2ccccc21)c1ccc([N+](=O)[O-])cc1` (stereo not given), the growth inhibition in test [1] was 5.4%; in test [2], 3.85%; in test [3] it was -17.6%; in test [4], 3.85%; in test [5] it was -23.9%; in test [6] it was 0%.

For the molecule `COc1cnc(NS(=O)(=O)c2ccc(N)cc2)nc1`, the growth inhibition is -12.2% in test [1]; -9.8% in test [2]; -9.45% in test [3]; 10.2% in test [4]; -10% in test [5]; -7.2% in test [6].

For the molecule `CCc1ccc(OC(C)=O)cc1`, the growth inhibition in test [1] is 12.5%; in test [2] it was 10.6%; in test [3], -13.2%; in test [4], -21.7%; in test [5] it was 6.6%; in test [6], 15.6%.

Take `CCOC(=O)/C=C(\C)c1ccc(OC)cc1`: the growth inhibition in test [1] is 7.2%; in test [2], -22.4%; in test [3] it was -3.3%; in test [4], -7.5%; in test [5], -8.7%; in test [6] it was 11.8%.

As to `N#C/C1=C(\C#N)CCC2(C#N)C3C=CC(O3)C2(C#N)CC1` (stereo not given), the growth inhibition was 14.9% in test [1]; 12.6% in test [2]; -0.65% in test [3]; 13.3% in test [4]; 8.45% in test [5]; 23.1% in test [6].

With `CCCCNc1nc(NC2OCC(OC(C)=O)C(OC(C)=O)C2OC(C)=O)c(N=O)c(=O)n1C` (stereo not given), the growth inhibition was -4% in test [1]; -21.4% in test [2]; -4.3% in test [3]; -28.4% in test [4]; -12.5% in test [5]; -2.9% in test [6].

Regarding `O=C(Cc1ccccc1)NCc1ccc(Cl)cc1`, the growth inhibition in test [1] was 3.75%; in test [2] it was 18.2%; in test [3] it was 34.1%; in test [4], -5.7%; in test [5] it was 41.1%; in test [6] it was 27.4%.

As to `Cc1ccc(NC(=O)Oc2cccc(C(F)(F)F)c2)cc1`, the growth inhibition was -8.55% in test [1]; 17.4% in test [2]; 23.1% in test [3]; -12.7% in test [4]; 15.4% in test [5]; 35.6% in test [6].

In the case of `CC(=O)NCC(O)c1ccc([N+](=O)[O-])cc1` (stereo not given), the growth inhibition was -23.3% in test [1]; -31.1% in test [2]; 1.4% in test [3]; 7% in test [4]; -14.1% in test [5]; -23% in test [6].

As for `O=C(O)c1cncc(C(=O)O)c1`, the growth inhibition is -37% in test [1]; -12.7% in test [2]; -14.7% in test [3]; -7.6% in test [4]; -47.5% in test [5]; -24.6% in test [6].

For `C=CCC1(C(C)C(O)c2cc(OC)c(OC)c(OC)c2)CC(O)C=CC12OCCO2` (stereo not given), the growth inhibition in test [1] is 13.9%; in test [2], -17.3%; in test [3], 1.5%; in test [4], 14.9%; in test [5] it was 16.2%; in test [6], 24.6%.

As to `O=C1OC(=O)C2=C1CCC2`, the growth inhibition in test [1] is -5%; in test [2] it was -14.1%; in test [3], -20.4%; in test [4] it was 13.3%; in test [5], 3.85%; in test [6] it was -12.4%.

For `c1ccc2c(c1)nc(NC1CCCC1)c1[nH]c(C3CCCC3)nc12`, the growth inhibition in test [1] is -26.1%; in test [2] it was -36.6%; in test [3], -56.9%; in test [4], -10.3%; in test [5], -29.2%; in test [6], -50%.

Turning to `CCOC(=O)C1OC1(C)CC` (stereo not given), the growth inhibition was 4.1% in test [1]; 1% in test [2]; 10.3% in test [3]; -5.85% in test [4]; -5.25% in test [5]; -21.4% in test [6].

As to `COC(=O)C(O)CC1=CC[C@@H]2CC=C[C@H]12` (stereo not given in full), the growth inhibition in test [1] was 27.7%; in test [2], 1.7%; in test [3], 13.7%; in test [4], 3.7%; in test [5], 27.5%; in test [6], -7.65%.

For `CCCCn1cnc2c(=S)nc[nH]c21`, the growth inhibition is -2.7% in test [1]; -1.9% in test [2]; -6.35% in test [3]; -11.6% in test [4]; -1% in test [5]; -0.95% in test [6].

`O=[N+]([O-])c1ccc(C2=NCC=CCO2)cc1`: the growth inhibition in test [1] was 18%; in test [2] it was 16.2%; in test [3] it was 7.55%; in test [4], -6.55%; in test [5], 4.5%; in test [6] it was 12.8%.

Regarding `Cc1nc2ccc(Cl)cc2c2c1CCS2`, the growth inhibition in test [1] is -19.1%; in test [2], -17.3%; in test [3], -2.8%; in test [4], -18.1%; in test [5], -23.1%; in test [6], -51.4%.

Consider `CNC(=O)c1c(-c2ccc(F)cc2)noc1C`, for which the growth inhibition was -6.7% in test [1]; -10.5% in test [2]; 25.4% in test [3]; 9.05% in test [4]; 17.4% in test [5]; 10.1% in test [6].

For the molecule `CCNC(=O)N(C)Cc1ccc(Cl)cc1`, the growth inhibition in test [1] was -4%; in test [2] it was 8.7%; in test [3], -11.6%; in test [4], -71.5%; in test [5], -8.95%; in test [6] it was -5.1%.

In the case of `C[CH2][Sn]([CH2]C)([O]C(=O)c1ccc2c(c1)OC(C)(C)O2)[O]C(=O)c1ccc2c(c1)OC(C)(C)O2`, the growth inhibition was 51.3% in test [1]; 52.1% in test [2]; 4.7% in test [3]; 41.4% in test [4]; 14% in test [5]; -2.7% in test [6].

`COc1cc(Br)c2ncccc2c1`: the growth inhibition in test [1] was 1.75%; in test [2] it was -0.6%; in test [3] it was 3.85%; in test [4], 4.05%; in test [5], 2.2%; in test [6], -14.5%.

On to `O=C1c2ccccc2C(=O)N1CCn1[nH]c(=O)c2ccccc2c1=O`, for which the growth inhibition in test [1] was -3.25%; in test [2], -10.4%; in test [3] it was -6.55%; in test [4], 8.9%; in test [5], -3.6%; in test [6] it was 14.1%.

Take `Cc1ccnc2[nH]c(-c3cccc(Cl)c3)cc(=O)c12`: the growth inhibition in test [1] is -23.4%; in test [2], -18.6%; in test [3], -41%; in test [4], -33%; in test [5] it was -24.8%; in test [6], -58.5%.

Turning to `Brc1cccc[n+]1CCC[n+]1ccccc1Br`, the growth inhibition in test [1] was 14.8%; in test [2] it was 18.8%; in test [3], 28.2%; in test [4] it was 33.2%; in test [5], 19.4%; in test [6], 15.8%.

As for `CC(C)CCCC(C)C1CCC2(C)C3CCC(C(C)O)C(C)(CCCO)C3CCC12C` (stereo not given), the growth inhibition in test [1] is 47.8%; in test [2], 27.4%; in test [3], 61.4%; in test [4] it was 38.1%; in test [5], 23.8%; in test [6], 55.9%.

`Cc1nn(C(=O)c2ccc(Cl)cc2)c2c1C(c1ccccc1)SC(N)=N2` (stereo not given): the growth inhibition in test [1] was -18.6%; in test [2], -38%; in test [3] it was -5.15%; in test [4], 6.2%; in test [5], 18.4%; in test [6], -3.5%.

Regarding `O=[N+]([O-])c1ccc(Cl)c2cccnc12`, the growth inhibition in test [1] was 27.2%; in test [2] it was -7.65%; in test [3], -0.15%; in test [4], 7.3%; in test [5], 0.45%; in test [6], 50.4%.

`CCCCCN(CCCCC)C(=O)C(C)C`: the growth inhibition in test [1] is -4.45%; in test [2], 7.8%; in test [3], 4.6%; in test [4], -30.1%; in test [5], -2%; in test [6], 5.8%.

As for `O=C(Oc1c(OC(=O)c2ccccc2)c2ccccc2c2ccccc12)c1ccccc1`, the growth inhibition was 3.2% in test [1]; 9.35% in test [2]; 7.85% in test [3]; -1.7% in test [4]; -1.25% in test [5]; 20.4% in test [6].

For `O=C(Nc1ccc(Cl)cc1)Oc1ccc(Br)cc1Br`, the growth inhibition in test [1] is 10.9%; in test [2], -3.95%; in test [3], 10.7%; in test [4], 4.65%; in test [5], -2.7%; in test [6], 13.2%.
